# Reference: PubChem BioAssay (NCATS)
# Values joined by “and” are separate entries in the source; they are usually repeats but may differ in a detail not shown here. Identical values can stand only once. Records with an inconclusive call do not appear. A call without a number means that no potency is given here. Where a structure was tested more than once in an assay, its records may differ in their call. Active and inactive are the calls of the source. Unless noted, the call rests on the fitted dose curve; in most records, active means well fitted curve in the direction sought with a large enough effect; inconclusive means small, poorly fitted or top-dose-only effect, or another doubt; inactive means no such curve, though single readings can be large; an effect the other way counts as inactive or inconclusive.
# Legend:
# [1] = Primary qHTS for small molecule stabilizers of the endoplasmic reticulum resident proteome: Secreted ER Calcium Modulated Protein (SERCaMP) assay (AID 1508630); settings: SH-SY5Y GLuc-SERCaMP (Gaussia luciferase released on ER calcium loss) secretion, thapsigargin, luminescence; series mostly up to 38.4 µM; further: potency means the concentration at half of the fitted maximal effect
# How it was run: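 GLuc-SERCaMP-expressing SH-SY5Y cells, pretreated 16 h with compound, are challenged with thapsigargin to empty ER calcium stores; after 4 h, coelenterazine is added directly to the medium and luminescence is imaged.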
# [2] = target: Cytochrome P450 2C9 (Homo sapiens) (UniProt P11712); assay: Cytochrome P450 family 2 subfamily C member 9 (CYP2C9) small molecule antagonists: luciferase biochemical (cell-free) qHTS assay (AID 1645842; active means well fitted curve in the direction sought with a large enough effect in the repeat runs; an effect the other way counts as inactive or inconclusive; further: nearly all actives have a fitted effect of over 55% in size; further: potency means the concentration at half of the fitted maximal effect); settings: P450-Glo CYP2C9 enzyme assay, luciferin luminescence; series mostly up to 57.4 µM
# How it was run: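 Luminescence, after 20 min with luciferin detection reagent, reflected CYP2C9 turnover during a 1 h NADPH-driven reaction at 37C. Enzyme-substrate mix contained 0.4% bovine serum albumin and was preincubated with compound 10 min at room temperature.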
# [3] = Primary qHTS for inhibitors of nuclear receptor binding SET domain protein 2 (NSD2) in an isogenic RCH-ACV NSD2 p.E1099K mutant (9B) (AID 1645876); settings: RCH-ACV NSD2 E1099K (9B) viability, CellTiter-Glo, 72 h; series mostly up to 44.9 µM; further: nearly all actives have a fitted effect of over 70% in size; further: potency means the concentration at half of the fitted maximal effect
# [4] = Primary qHTS for inhibitors of nuclear receptor binding SET domain protein 2 (NSD2) in an RCH-ACV wild type WT cells (2C) (AID 1645877); settings: RCH-ACV (leukaemia line) NSD2 WT (2C) viability, CellTiter-Glo, 72 h; series mostly up to 44.9 µM; further: nearly all actives have a fitted effect of over 70% in size; further: potency means the concentration at half of the fitted maximal effect
# [5] = target: Cytochrome P450 2D6 (Homo sapiens) (UniProt P10635); assay: Cytochrome P450 family 2 subfamily D member 6 (CYP2D6) small molecule antagonists: luciferase biochemical (cell-free) qHTS assay (AID 1645840; active means well fitted curve in the direction sought with a large enough effect in the repeat runs; an effect the other way counts as inactive or inconclusive; further: nearly all actives have a fitted effect of over 55% in size; further: potency means the concentration at half of the fitted maximal effect); settings: P450-Glo CYP2D6 enzyme, luciferin luminescence, 1 h; series mostly up to 57.4 µM
# How it was run: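 P450-Glo luminescent screen: recombinant CYP2D6 enzyme–proluciferin substrate mix preincubated with compound 10 min at room temperature, then NADPH regeneration added for 1 h at room temperature. Detection reagent added for 20 min; luciferin light read as relative luminescence units.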
# Papain (Carica papaya) = Papain (Carica papaya) (UniProt P00784); assay: Primary qHTS assay for inhibitors of the protease papain (AID 1645873); settings: papain Z-FR-AMC cleavage, AMC fluorescence; series mostly up to 49.8 µM;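 further: papain turnover of Z-FR-AMC read as the AMC fluorescence gain over 10 min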
# [6] = target: Catechol O-methyltransferase (Homo sapiens) (UniProt P21964); assay: Confirmatory Screen for Target Class Profiling of Small Molecule Inhibitors of Methyltransferases (AID 1745852; calls by dose curve); settings: MTase-Glo luminescence, SAH detection, recombinant enzyme; measured here: COMT max response; stronger effect = lower value
# [7] = target: Guanidinoacetate N-methyltransferase (Homo sapiens) (UniProt Q14353); assay: as above; settings: MTase-Glo luminescence, SAH detection, recombinant enzyme; activity change, negative = inhibition: at 57.3 µM (top of the series) unless noted
# [8] = target: Nicotinamide N-methyltransferase (Homo sapiens) (UniProt P40261); assay: as above; settings: MTase-Glo luminescence, SAH detection, recombinant enzyme; measured here: NNMT max response; stronger effect = lower value
# [9] = target: Phenylethanolamine N-methyltransferase (Homo sapiens) (UniProt P11086); assay: as above; settings: MTase-Glo luminescence, SAH detection, recombinant enzyme; measured here: PNMT max response; stronger effect = lower value
# [10] = NCATS anti-infectives library activity on HEK293 viability as a counter-qHTS vs the C. elegans viability qHTS (AID 1745854); settings: HEK293 viability counter-screen; series mostly up to 41.8 µM
# How it was run: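 HEK293 cells, 1500 per well, exposed 24 hr at 37C in 5% CO2 to compounds in a 1:5 titration, up to 41.7 uM final. Viability read as CellTiter-Glo luminescence after 10 min at room temperature.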
# [11] = target: Cytochrome P450 3A4 (Homo sapiens) (UniProt P08684); assay: Cytochrome P450 family 3 subfamily A member 4 (CYP3A4) small molecule antagonists: luciferase qHTS assay (AID 1645841; active means well fitted curve in the direction sought with a large enough effect in the repeat runs; an effect the other way counts as inactive or inconclusive; further: nearly all actives have a fitted effect of over 45% in size); settings: P450-Glo CYP3A4 enzyme assay, luciferin luminescence; series mostly up to 57.4 µM
# How it was run: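 P450-Glo CYP3A4 enzyme with proluciferin substrate preincubated 10 min with compound at room temperature, then NADPH regeneration 1 h. Luciferin detection reagent added for 20 min; luminescence recorded. Ketoconazole positive control.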
# [12] = target: N-terminal Xaa-Pro-Lys N-methyltransferase 1 (Homo sapiens) (UniProt Q9BV86); assay: Confirmatory qHTS for Inhibitors of N-terminal methyltransferase 1 (NTMT1): MTaseGlo Assay (AID 1645874); settings: NTMT1 enzyme, MTase-Glo SAH luminescence; series mostly up to 100 µM; further: nearly all actives have a fitted effect of over 65% in size; further: potency means the concentration at half of the fitted maximal effect;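 on activity change, negative = inhibition: luminescence from SAH made as NTMT1 methylates SPKRIA peptide using SAM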
# How it was run: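 NTMT1 (125 nM) preincubated 15 min with compound and 100 uM SAM, then 1 uM SPKRIA peptide added for 30 min at room temperature. SAH detected by MTase-Glo luminescence; normalized to no-enzyme and DMSO controls, fitted to 4-parameter Hill.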
# Chain of Phenylethanolamine N-methyltransferase (Homo sapiens) (P11086 whole entry, looked up): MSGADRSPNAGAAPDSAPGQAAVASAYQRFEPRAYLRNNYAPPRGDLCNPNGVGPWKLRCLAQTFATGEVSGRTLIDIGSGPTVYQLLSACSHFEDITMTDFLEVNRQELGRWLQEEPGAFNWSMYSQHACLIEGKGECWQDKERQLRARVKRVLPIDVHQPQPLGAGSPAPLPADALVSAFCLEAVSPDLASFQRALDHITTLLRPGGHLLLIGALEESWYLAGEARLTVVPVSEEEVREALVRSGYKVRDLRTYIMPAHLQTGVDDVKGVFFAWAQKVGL
# Chain of Cytochrome P450 2D6 (Homo sapiens) (P10635 whole entry, looked up): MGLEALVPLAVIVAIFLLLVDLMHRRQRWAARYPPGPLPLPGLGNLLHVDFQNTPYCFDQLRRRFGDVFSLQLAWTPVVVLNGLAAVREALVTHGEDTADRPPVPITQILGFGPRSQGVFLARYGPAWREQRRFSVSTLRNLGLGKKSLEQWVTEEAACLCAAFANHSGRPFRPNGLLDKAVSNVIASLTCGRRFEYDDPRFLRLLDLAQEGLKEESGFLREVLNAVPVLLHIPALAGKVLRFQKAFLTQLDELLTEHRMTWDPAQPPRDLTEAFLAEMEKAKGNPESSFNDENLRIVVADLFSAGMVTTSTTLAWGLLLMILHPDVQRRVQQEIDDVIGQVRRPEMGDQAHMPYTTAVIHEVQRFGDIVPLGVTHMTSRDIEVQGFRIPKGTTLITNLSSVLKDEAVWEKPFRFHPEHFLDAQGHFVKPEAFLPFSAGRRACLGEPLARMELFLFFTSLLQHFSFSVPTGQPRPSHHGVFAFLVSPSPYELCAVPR
# Chain of Nicotinamide N-methyltransferase (Homo sapiens) (P40261 whole entry, looked up): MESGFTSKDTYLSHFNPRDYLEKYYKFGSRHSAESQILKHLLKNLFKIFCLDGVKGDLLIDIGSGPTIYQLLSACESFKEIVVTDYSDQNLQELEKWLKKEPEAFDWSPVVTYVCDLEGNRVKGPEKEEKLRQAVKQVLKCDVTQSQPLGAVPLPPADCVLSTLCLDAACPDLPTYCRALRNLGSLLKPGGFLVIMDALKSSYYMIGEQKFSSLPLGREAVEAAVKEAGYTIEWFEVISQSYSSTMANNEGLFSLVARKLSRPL
# Chain of Papain (Carica papaya) (P00784 whole entry, looked up): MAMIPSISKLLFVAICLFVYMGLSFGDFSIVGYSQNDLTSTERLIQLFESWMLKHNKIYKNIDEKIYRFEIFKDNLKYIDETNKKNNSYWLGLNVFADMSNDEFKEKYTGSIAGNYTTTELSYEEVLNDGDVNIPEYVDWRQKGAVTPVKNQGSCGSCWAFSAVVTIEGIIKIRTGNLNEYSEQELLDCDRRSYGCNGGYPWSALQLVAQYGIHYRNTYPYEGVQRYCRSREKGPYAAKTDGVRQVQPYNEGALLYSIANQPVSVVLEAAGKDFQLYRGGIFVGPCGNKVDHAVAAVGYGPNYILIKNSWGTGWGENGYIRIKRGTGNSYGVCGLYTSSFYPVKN
# Chain of Cytochrome P450 2C9 (Homo sapiens) (P11712 whole entry, looked up): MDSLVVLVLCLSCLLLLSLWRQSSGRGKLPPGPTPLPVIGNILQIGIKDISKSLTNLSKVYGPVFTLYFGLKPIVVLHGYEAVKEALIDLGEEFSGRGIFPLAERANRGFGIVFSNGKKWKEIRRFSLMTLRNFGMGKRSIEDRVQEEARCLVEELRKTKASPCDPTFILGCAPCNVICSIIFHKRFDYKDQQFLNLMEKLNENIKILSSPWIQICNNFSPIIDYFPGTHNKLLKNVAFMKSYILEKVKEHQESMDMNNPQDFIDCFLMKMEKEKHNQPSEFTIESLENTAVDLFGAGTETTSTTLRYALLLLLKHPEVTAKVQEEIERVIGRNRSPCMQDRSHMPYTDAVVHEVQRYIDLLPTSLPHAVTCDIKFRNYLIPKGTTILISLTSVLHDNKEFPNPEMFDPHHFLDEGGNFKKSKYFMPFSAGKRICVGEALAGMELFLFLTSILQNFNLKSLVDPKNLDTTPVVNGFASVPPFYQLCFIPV
# Chain of Catechol O-methyltransferase (Homo sapiens) (P21964 whole entry, looked up): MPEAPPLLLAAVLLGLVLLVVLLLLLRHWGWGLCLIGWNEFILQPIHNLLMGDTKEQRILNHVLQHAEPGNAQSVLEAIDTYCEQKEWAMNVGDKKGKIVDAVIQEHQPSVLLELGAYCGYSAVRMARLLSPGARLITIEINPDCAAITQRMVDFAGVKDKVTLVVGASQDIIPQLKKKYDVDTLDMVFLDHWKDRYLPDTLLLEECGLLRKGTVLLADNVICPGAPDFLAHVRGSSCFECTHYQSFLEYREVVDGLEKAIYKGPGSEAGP
# Chain of N-terminal Xaa-Pro-Lys N-methyltransferase 1 (Homo sapiens) (Q9BV86 whole entry, looked up): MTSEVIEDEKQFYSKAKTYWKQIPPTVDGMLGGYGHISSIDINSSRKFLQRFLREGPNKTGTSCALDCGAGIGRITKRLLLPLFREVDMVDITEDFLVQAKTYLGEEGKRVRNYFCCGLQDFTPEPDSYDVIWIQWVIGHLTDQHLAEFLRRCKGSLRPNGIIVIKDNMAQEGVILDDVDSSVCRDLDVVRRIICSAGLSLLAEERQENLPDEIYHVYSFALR
# Chain of Cytochrome P450 3A4 (Homo sapiens) (P08684 whole entry, looked up): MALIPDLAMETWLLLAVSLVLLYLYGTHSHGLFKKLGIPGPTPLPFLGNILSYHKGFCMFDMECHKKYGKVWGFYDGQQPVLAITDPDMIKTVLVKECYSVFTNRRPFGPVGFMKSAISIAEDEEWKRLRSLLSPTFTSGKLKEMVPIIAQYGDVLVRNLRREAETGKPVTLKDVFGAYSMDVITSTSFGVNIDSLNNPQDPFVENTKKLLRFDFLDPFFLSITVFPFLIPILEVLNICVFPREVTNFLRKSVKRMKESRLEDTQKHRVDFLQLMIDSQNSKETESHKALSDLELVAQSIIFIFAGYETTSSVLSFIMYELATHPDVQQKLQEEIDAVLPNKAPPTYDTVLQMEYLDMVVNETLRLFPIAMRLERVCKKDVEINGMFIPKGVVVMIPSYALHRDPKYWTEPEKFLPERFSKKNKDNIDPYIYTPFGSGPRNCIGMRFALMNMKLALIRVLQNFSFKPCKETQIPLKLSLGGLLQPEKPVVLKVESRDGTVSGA
compound,measurement,setting,value
COc1ccccc1-c1cccc(-c2c(O)c3cc(C#N)c(Cl)cc3[nH]c2=O)c1,Potency,[1],inactive
same,Potency,[2],35.5 µM (active)
same,Potency,[3],inactive
same,Potency,[4],inactive
CC[C@@H](C)[C@H](NC(=O)[C@H](CC1CCCCC1)NC(=O)c1ccno1)C(=O)N1CCC2(CCc3ccccc32)CC1,Potency,[1],inactive
same,Potency,[5],inactive
same,Potency,[2],inactive
same,Potency,[3],inactive
same,Potency,[4],inactive
CCC(C)N(C)C(=O)c1cc2ccccc2c(-c2ccccc2Cl)n1 (stereo unspecified),Potency,[1],inactive
same,Potency,Papain (Carica papaya),inactive
CCC(C)n1ncn(-c2ccc(N3CCN(c4ccc(OC[C@H]5CO[C@](Cn6cncn6)(c6ccc(Cl)cc6Cl)O5)cc4)CC3)cc2)c1=O (stereo partly specified),Potency,[1],inactive
same,Potency,[5],inactive
same,Potency,[2],11 µM (active)
same,Potency,[3],502 nM (active)
OC[C@H](Cc1ccccc1)Nc1nc(Oc2ccc3c(c2)CCC3)nc2c1ncn2Cc1ccc(-c2ccccc2)cc1,Potency,[1],inactive
same,Potency,[5],inactive
same,activity,[6],-10.9%
same,"activity change, negative = inhibition",[7],-8.58%
same,activity,[8],-17.3%
same,activity,[9],-16%
O=C(Nc1cccnc1)N1CCC(Cc2cccc(Oc3ccc(C(F)(F)F)cn3)c2)CC1,Potency,[1],inactive
same,Potency,[5],4.25 µM (active)
same,Potency,[2],10.7 µM (active)
same,Potency,[3],6.49 µM (active) and 7.42 µM (active)
same,Potency,[4],5.25 µM (active)
CCN(CC)CCCC(C)Nc1nc(C)cc(Nc2ccc3nc(C)cc(N)c3c2)n1 (stereo unspecified),Potency,[1],inactive
same,Potency,[2],inactive
CC(C)OC(=O)C1=CN(C(=O)c2ccc(F)c(F)c2)CC(C)(C)c2c1[nH]c1ccccc21,Potency,[1],inactive
same,Potency,[5],inactive
same,Potency,[3],inactive
same,Potency,[4],inactive
CCCc1nc2c(C)cc(-c3nc4ccccc4n3C)cc2n1Cc1ccc(-c2ccccc2C(=O)O)cc1,Potency,[1],inactive
same,Potency,[2],8.71 µM (active)
same,Potency,[3],inactive
same,Potency,[4],inactive
same,outcome,[10],inactive
CCc1cncnc1N1CCN(Cc2nc3ccc(C(F)(F)F)cc3[nH]2)CC1,Potency,[1],inactive
same,Potency,[5],0.107 µM (active)
same,Potency,[2],0.477 µM (active)
same,Potency,Papain (Carica papaya),inactive
same,activity,[6],1.23%
same,"activity change, negative = inhibition",[7],5.86%
same,activity,[8],-37.3%
same,activity,[9],-14.9%
Cc1ccc(NC(=O)c2cccc(C(C)(C)C#N)c2)cc1Nc1ccc2ncn(C)c(=O)c2c1,Potency,[1],inactive
same,Potency,[5],12 µM (active)
same,Potency,[2],8.49 µM (active)
same,Potency,[3],10500 nM (active)
C[C@@H]1CN(Cc2ccc(F)cc2)[C@@H](C)CN1C(=O)c1cc2c(C(=O)C(=O)N(C)C)cn(C)c2cc1Cl,Potency,[1],inactive
same,Potency,[2],7.56 µM (active)
O=c1[nH]c(-c2ccc(C(F)(F)F)cc2)nc2c1CSCC2,Potency,[1],inactive
same,Potency,[5],inactive
same,Potency,[2],19 µM (active)
same,Potency,[3],inactive
Cn1cc(-c2ccc3nnc(C(F)(F)c4ccc5ncccc5c4)n3n2)cn1,Potency,[1],14.9 µM (active)
same,Potency,[2],3.01 µM (active)
COc1cc(Oc2ccnc3cc(OC)c(OC)cc23)ccc1NC(=O)NC(C)c1nccs1 (stereo unspecified),Potency,[1],inactive
same,Potency,[5],inactive
same,Potency,[2],0.601 µM (active)
same,Potency,[3],inactive and 13.2 µM (active)
COc1ccc(-c2oc3cc(OC)ccc3c2C(=O)c2ccc(C#N)cc2)cc1,Potency,[1],inactive
same,Potency,[2],7.56 µM (active)
N=c1nc(N2CCCCC2)cc(N)n1O,Potency,[1],inactive
same,Potency,[5],7.76 µM (active)
same,Potency,[11],inactive
same,Potency,[2],inactive
same,Potency,Papain (Carica papaya),inactive
same,Potency,[3],inactive
same,Potency,[4],inactive
COc1ccc(CCN2CCN(CCCc3ccccc3)CC2)cc1OC,Potency,[1],inactive
same,Potency,[5],8.49 µM (active)
same,Potency,[2],inactive
same,Potency,[3],inactive
same,Potency,[4],inactive
CC(C)(N)C(=O)N[C@H](COCc1ccccc1)C(=O)N1CCC2(CC1)CN(S(C)(=O)=O)c1ccccc12,Potency,[1],inactive
same,Potency,[2],inactive
same,Potency,[3],16.3 µM (active) and 26.3 µM (active)
same,Potency,[4],14.5 µM (active) and 14.8 µM (active)
O=C(NOC[C@H](O)CO)c1ccc(F)c(F)c1Nc1ccc(I)cc1F,Potency,[1],inactive
same,Potency,[2],16.9 µM (active)
same,Potency,[3],inactive
same,Potency,[4],inactive
COc1cc2c(cc1OC)CN(CCc1ccc(NC(=O)c3cccc4c(=O)c5cccc(OC)c5[nH]c34)cc1)CC2,Potency,[1],inactive
same,Potency,[2],3.01 µM (active)
same,Potency,[12],35.5 µM (active)
same,Potency,[3],inactive
same,Potency,[4],inactive
same,activity,[6],-13%
same,"activity change, negative = inhibition",[7],-0.294%
same,activity,[8],-75.2%
same,activity,[9],-10.7%
same,outcome,[10],inactive
Clc1ccc(Nc2nnc(Cc3ccncc3)c3ccccc23)cc1,Potency,[1],inactive
same,Potency,[5],0.0174 µM (active)
same,Potency,[2],0.049 µM (active)
same,Potency,[12],inactive
same,Potency,[3],15 µM (active) and 9.34 µM (active)
same,Potency,[4],13.3 µM (active) and 8.33 µM (active)
NS(=O)(=O)c1cc2c(cc1Cl)NC=NS2(=O)=O,Potency,[1],inactive
same,Potency,Papain (Carica papaya),inactive
same,Potency,[3],inactive
same,Potency,[4],inactive
COc1ccc([C@@H]2CC(=O)c3c(O)cc(O[C@@H]4O[C@H](CO[C@@H]5O[C@@H](C)[C@H](O)[C@@H](O)[C@@H]5O)[C@@H](O)[C@H](O)[C@@H]4O)cc3O2)cc1O,Potency,[1],inactive
same,Potency,[5],inactive
same,Potency,[2],inactive
